CYP2C9 inh: blockers of cytochrome P450 2C9 activity – biochemical, luminescence, ADME assay, primary screen | CYP2C9 Supersomes, luciferin-H conversion | inhibition, % at 5 µM | 20% of 96,000 active;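 active means blocking of liver enzyme CYP2C9 beyond about 50% at 5 µM, limit read from the data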
CYP2C19 act: human CYP2C19 activators, primary screen, biochemical, luminescence; Cytochrome P450 2C19 (Homo sapiens), P33261; recombinant CYP2C19, luciferin-H EGE luminescence; hits give high values; 0 = fully inhibited enzyme, 1 = untreated enzyme; activation factor at 5 µM; 96,000 tested, under 10 active;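 active means activation factor of at least 2 at 5 µM in the primary screen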;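 further: 0 = wells with 2.5 mM tranylcypromine and 1 = vehicle-only wells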
Target sequence (P33261 whole entry, looked up): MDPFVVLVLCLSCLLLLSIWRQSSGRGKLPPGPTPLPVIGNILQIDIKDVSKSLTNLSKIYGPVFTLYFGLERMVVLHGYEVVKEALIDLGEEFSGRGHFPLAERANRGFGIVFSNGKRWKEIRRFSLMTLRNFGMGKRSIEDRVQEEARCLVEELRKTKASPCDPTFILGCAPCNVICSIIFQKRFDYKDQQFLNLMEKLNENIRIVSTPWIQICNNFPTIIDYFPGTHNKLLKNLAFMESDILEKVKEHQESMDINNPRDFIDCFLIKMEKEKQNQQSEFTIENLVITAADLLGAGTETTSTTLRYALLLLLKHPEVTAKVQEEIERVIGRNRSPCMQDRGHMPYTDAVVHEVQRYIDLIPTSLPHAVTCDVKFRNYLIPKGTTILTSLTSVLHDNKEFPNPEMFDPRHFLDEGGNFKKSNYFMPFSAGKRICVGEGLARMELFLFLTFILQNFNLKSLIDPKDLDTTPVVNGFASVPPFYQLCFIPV
MRP resist rev: reversal of MRP1-mediated doxorubicin resistance, primary screen, H69AR cells, doxorubicin co-treatment; AID 602, 2007; 0.04% of 85,000 active; H69AR cells + 2 uM doxorubicin, CellTiter-Glo, 72 h; differential viability (reversal), % at 10 µM;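 active means viability drop by adding the cancer drug above about 55%, with treated viability meeting a 40% cutoff, limit read from the data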;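 further: viability without doxorubicin minus viability with 2 µM doxorubicin for each compound; larger differential means the compound sensitizes cells more to doxorubicin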
CYP2C19 inh: blockers of cytochrome P450 2C19 activity – biochemical, luminescence, ADME assay, primary screen; inhibition, % at 5 µM; P33261; 21% of 96,000 active; CYP2C19 Supersomes, luciferin-H EGE luminescence, 30 min; AID 778, 2007;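 active means CYP2C19 inhibition above a set limit at 5 µM in the primary screen, cut at about 50% in these data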;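 further: plate controls were negative control wells for no effect and 2.5 mM tranylcypromine positive control for full effect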
MRP-1 activ: H69AR viability gain despite doxorubicin, primary screen, MRP-1 activator project, H69AR cells, CellTiter-Glo | AID 799, 2007 | 0.61% of 140,000 active | viability increase, % at 10 µM | viability rescue;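 active means viability gain under doxorubicin at or above a set limit, the compound median plus 3 SD, cut at about 4.7% in these data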;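 further: MRP-1 overexpressing cells given doxorubicin 25 µM after compound pretreatment; 18-22 h compound pretreatment then 72 h with doxorubicin before readout; 0% = doxorubicin-only wells and 100% = vehicle-treated cells without doxorubicin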
CYP2C9 activ: human CYP2C9 activators, primary screen, biochemical, luminescence | recombinant CYP2C9, luciferin-H conversion; hits give high values; factor 1 = untreated enzyme, 0 = blocked | 1.4% of 96,000 active | Cytochrome P450 2C9 (Homo sapiens), P11712 | activation factor at 5 µM;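 active means activation factor of 2 or more for CYP2C9 at a 5 µM dose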;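 further: 0 = sulfaphenazole-blocked wells and 1 = vehicle-only wells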
* = called active by the depositor; x = no result given. The list is not random: actives were taken first. Their share in the collection is about 21%.

SMILES | CYP2C9 inh | CYP2C19 act | MRP resist rev | CYP2C19 inh | MRP-1 activ | CYP2C9 activ
Cc1nn(Cc2ccccc2Cl)c(C)c1C(=O)Nc1nnc(C2CC2)s1 | 50.6* | 0.8 | 5.6 | 16.2 | -0.7 | 0.5
CCOC(=O)c1cccc(NC(=O)c2cc3sccc3n2C)c1 | 91.6* | 0 | -1.0 | 96.1* | -0.6 | 0.1
O=C(NCc1ccc(N2CCCC2=O)cc1)Nc1ccccc1 | 33.6 | 0.8 | -7.5 | 20.7 | -0.5 | 0.7
CS(=O)(=O)N(CC(=O)NC1CCCCC1)c1cccc(Cl)c1 | 19.4 | 0.7 | -7.8 | 30.1 | -0.8 | 0.8
COc1cc2[nH]c(=S)n(NC(=O)CC(C)C)c(=O)c2cc1OC | 2.2 | 1 | 0.0 | 1.6 | -0.4 | 1
O=C(Cn1nnc(-c2ccccc2)n1)c1ccccc1 | -23.0 | 0.4 | 12.4 | 59.2* | -1.5 | 1.2
O=C(Nc1ccccc1)N1CCC(n2c(=O)[nH]c3ccccc32)CC1 | 72.0* | 0.7 | 4.3 | 28.0 | -1.6 | 0.3
c1cnc(N2CCN(c3nc4ccccc4n4cnnc34)CC2)nc1 | 1.2 | 0.7 | -7.9 | 25.9 | 1.6 | 1
O=C(CN1C(=O)C2(OCCO2)c2ccccc21)c1ccc(Br)cc1 | 39.4 | 0.7 | 11.0 | 30.0 | 2.8 | 0.6
Cc1nn(C)cc1C(C(=O)NC1CCCCC1)N(C(=O)Cn1nnc2ccccc21)c1ccc(F)cc1 (configuration not stated) | 0.3 | 0.9 | 8.9 | 11.5 | -0.3 | 1
CCOC(=O)c1ccc(NC(=O)CSC2=NC(=O)C(CC)C(=O)N2)cc1 (configuration not stated) | x | x | -22.2 | x | -3.4 | x
Cc1ccc(NC2=NCC(=O)N2Cc2ccc3c(c2)OCO3)cc1 | 86.3* | 0.1 | 12.9 | 88.3* | 0.7 | 0.1
O=S(=O)(Cc1cc(Cl)nc(-c2ccccc2)n1)c1ccccc1 | -38.4 | 0.1 | x | 91.5* | 1.4 | 1.4
Cc1ccccc1S(=O)(=O)Cc1ccc(C(=O)NCCCOC(C)C)o1 | 28.6 | 0.7 | 11.1 | 28.8 | 0.1 | 0.7
Nc1nnc(COc2cccc(C(F)(F)F)c2)s1 | 0.2 | 0.4 | 0.1 | 63.9* | -1.9 | 1
O=C(Nc1ccc(S(=O)(=O)NCCc2ccccc2)cc1)c1ccco1 | 95.0* | 0.4 | 15.1 | 58.8* | -0.4 | 0.1
CCOc1ccccc1N1CCN(Cc2cccc(OC)c2OC)CC1 | -7.0 | 0.5 | -4.0 | 47.8 | -0.4 | 1.1
Cc1ccccc1NC(=S)NC(NC(=O)C(C)(C)C)C(Cl)(Cl)Cl (configuration not stated) | 97.3* | 0.8 | x | 22.8 | -4.2 | 0
c1ccc(-c2n[nH]c(-c3ccccn3)n2)nc1 | 13.8 | 0.3 | 3.7 | 67.2* | 0.3 | 0.9
COc1ccc(C2CC(=O)N3CN(c4ccc(C)c(Cl)c4)CSC3=C2C#N)cc1OC (configuration not stated) | 95.8* | 0.8 | 7.3 | 20.6 | -1.4 | 0
Oc1ccccc1-c1nc2cnccn2c1Nc1ccc2c(c1)OCCO2 | 93.9* | 0.1 | -0.5 | 91.9* | -1.0 | 0.1
COc1ccc(C2(CNC(=O)CCC(=O)O)CCCC2)cc1OC | -7.3 | 0.9 | 0.2 | 14.7 | -1.8 | 1.1
COc1ccccc1OCc1nc(-c2ccc([N+](=O)[O-])cc2)no1 | x | x | x | x | 0.8 | x
COc1ccc(CNc2nc(NCc3ccc(OC)cc3)n(C(=O)c3ccccc3[N+](=O)[O-])n2)cc1 | 69.5* | 0.6 | x | 40.3 | 5.4* | 0.3
CN(C)C(=O)/C(C#N)=C\c1cc(Br)c(Sc2ccc(Cl)cc2)o1 | x | x | x | x | -5.4 | x
SMILES | CYP2C9 inh | CYP2C19 act | MRP resist rev | CYP2C19 inh | MRP-1 activ | CYP2C9 activ
CCOc1cccc(-c2nnc3sc(-c4cc(OC)c(OC)cc4OC)nn23)c1 | -16.0 | 1.1 | -3.6 | -5.1 | x | 1.2
O=C(CCCNC(=O)/C(=C\c1ccc(F)cc1)NC(=O)c1ccccc1)OCc1ccccc1 | 45.9 | 0.4 | x | 63.1* | -0.6 | 0.5
O=C(NCc1cccs1)Nc1ccc2c(c1)OCO2 | 17.2 | 0.5 | 8.1 | 52.0* | -0.5 | 0.8
CC(=O)c1cnn(-c2cc(Oc3cccc(C)c3)ncn2)c1C | 47.4 | 0.5 | x | 49.4 | 1.0 | 0.5
CCOC(=O)CNC1CC(=O)N(c2cccc(Cl)c2)C1=O (configuration not stated) | 9.1 | 0.9 | x | 13.6 | -0.4 | 0.9
O=C(CC1(O)C(=O)Nc2ccc(Br)cc21)c1ccc2c(c1)OCO2 (configuration not stated) | 74.6* | 0.2 | -10.7 | 76.5* | -1.2 | 0.3
O=C(NCc1ccco1)c1ccccc1NS(=O)(=O)c1cccs1 | 71.5* | 0.2 | 7.9 | 81.0* | -0.7 | 0.3
CCCc1nnc(NC(=O)Cn2c(=O)oc3cc(Br)ccc32)s1 | 67.6* | 0.8 | -17.8 | 23.5 | 0.3 | 0.3
Cc1ccc(N2CCN(C(=O)c3ccccc3NC(=O)c3ccccc3C(=O)O)CC2)cc1 | x | x | x | x | -2.1 | x
CCOc1ccc(CCNC(=O)C(C)n2nc(C)n3c(cc4occc43)c2=O)cc1OCC (configuration not stated) | 62.2* | 0.7 | x | 27.2 | -0.3 | 0.4
Cn1ccnc1SCC(=O)Nc1cccc(O)c1 | 9.3 | 0.9 | -6.5 | 5.8 | -1.2 | 0.9
CO/N=C(/CNC(=O)c1ccccc1Cl)c1ccc(Cl)cc1 | 47.4 | 0.1 | x | 90.9* | -0.4 | 0.5
CCN(CC)S(=O)(=O)c1cc(C(=O)Oc2cccc(-c3cnc4ccccc4n3)c2)ccc1Br | 47.4 | 0.4 | x | 64.4* | -1.9 | 0.5
O=C([C@H](Cc1ccccc1)NS(=O)(=O)c1ccc(Cl)cc1)N1CC[C@@]2(O)CCCC[C@H]2C1 | 35.2 | 0.6 | -17.7 | 39.6 | -2.2 | 0.6
CN=C(Nc1cccc(OC)c1)SC1CC(=O)N(c2ccc(C(=O)O)cc2)C1=O (configuration not stated) | x | x | x | x | -0.3 | x
C(=N\n1cnnc1)/c1cccc(Oc2ccccc2)c1 | 57.1* | 0.2 | 13.1 | 76.9* | -3.5 | 0.4
O=C1c2[nH]nc(-c3ccccc3O)c2C(c2cccc(Cl)c2)N1Cc1ccco1 (configuration not stated) | 95.1* | 0.1 | 0.0 | 87.1* | -2.5 | 0
CCCCCC(=O)Nc1nc2ccccc2[nH]1 | x | x | -22.0 | x | -3.6 | x
O=C(Cn1c(=O)oc2ccccc21)Nc1nc(-c2ccc(Br)cc2)cs1 | x | x | x | x | -5.2 | x
O=c1c2[nH]c3ccccc3c2ncn1Cc1ccncc1 | 45.3 | 0.6 | 8.2 | 37.7 | -0.9 | 0.5
CCS(=O)(=O)c1ccc2oc(SCC(=O)NC3CCCC(C)C3C)nc2c1 (configuration not stated) | 46.3 | 0.5 | 4.1 | 52.0* | -0.8 | 0.5

High-throughput results: PubChem, several laboratories
